{"source": "paper PMC4336329", "about": "(PLoS ONE, 2015)", "note": "In all, about 310,000 compounds went through this assay and about 14,000 (4.5%) showed an effect of 50% or more. Effects have a minus sign here. This excerpt belongs to a sample that is enriched for strong results.", "data": [{"biological_target": "human ether-à-go-go-related gene (hERG) potassium channel (human, UniProt Q12809)", "sequence (Q12809 whole entry, looked up)": "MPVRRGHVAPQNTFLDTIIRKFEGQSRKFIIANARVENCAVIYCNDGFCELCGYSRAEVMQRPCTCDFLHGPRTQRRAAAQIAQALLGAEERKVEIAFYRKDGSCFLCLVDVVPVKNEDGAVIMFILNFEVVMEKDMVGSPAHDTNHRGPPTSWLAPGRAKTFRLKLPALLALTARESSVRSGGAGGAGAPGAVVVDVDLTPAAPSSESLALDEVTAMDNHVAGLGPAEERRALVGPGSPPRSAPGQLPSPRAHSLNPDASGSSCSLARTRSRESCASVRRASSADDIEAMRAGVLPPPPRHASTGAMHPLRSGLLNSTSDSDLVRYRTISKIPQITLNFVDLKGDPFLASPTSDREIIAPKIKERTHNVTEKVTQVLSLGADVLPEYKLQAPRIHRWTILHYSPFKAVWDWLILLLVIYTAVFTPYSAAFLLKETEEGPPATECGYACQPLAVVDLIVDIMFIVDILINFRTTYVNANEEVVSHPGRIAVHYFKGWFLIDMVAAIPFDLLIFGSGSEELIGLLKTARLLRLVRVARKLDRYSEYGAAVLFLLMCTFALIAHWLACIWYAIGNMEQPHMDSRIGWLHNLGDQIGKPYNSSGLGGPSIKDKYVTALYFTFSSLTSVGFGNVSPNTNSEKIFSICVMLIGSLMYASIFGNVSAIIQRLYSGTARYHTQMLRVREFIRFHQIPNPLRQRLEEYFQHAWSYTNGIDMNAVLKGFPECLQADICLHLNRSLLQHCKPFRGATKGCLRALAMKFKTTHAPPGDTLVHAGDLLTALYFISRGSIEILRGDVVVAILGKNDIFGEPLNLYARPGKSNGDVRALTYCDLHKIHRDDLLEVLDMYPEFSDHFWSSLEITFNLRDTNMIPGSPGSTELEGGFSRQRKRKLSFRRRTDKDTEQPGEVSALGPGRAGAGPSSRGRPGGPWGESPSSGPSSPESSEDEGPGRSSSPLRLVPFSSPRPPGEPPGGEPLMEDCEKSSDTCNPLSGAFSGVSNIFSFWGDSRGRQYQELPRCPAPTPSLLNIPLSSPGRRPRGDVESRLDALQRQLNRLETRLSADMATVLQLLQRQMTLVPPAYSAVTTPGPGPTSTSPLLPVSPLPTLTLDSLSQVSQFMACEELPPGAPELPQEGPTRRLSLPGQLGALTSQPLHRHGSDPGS", "assay": "primary screen, population patch clamp on CHO cells stably expressing hERG; higher = less effect of the substance", "units": {"hERG current change (%, negative = inhibition) at 10uM": "%"}, "values": [{"compound": "CCOc1ccc(C(NC(=O)CC)c2c(O)ccc3ccccc23)cc1", "note": "(centres unmarked);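 note: peak tail current of the secondary pulse compared with the same well before compound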", "hERG current change (%, negative = inhibition) at 10uM": -7.96}, {"compound": "CCOC(=O)N1CCc2c(sc3ncn(C)c(=O)c23)C1", "hERG current change (%, negative = inhibition) at 10uM": 5.05}, {"compound": "CCn1c(=O)cc(OCC(=O)NCCCN2CC(C)CC(C)C2)c2ccccc21", "note": "(centres unmarked)", "hERG current change (%, negative = inhibition) at 10uM": -12.5}, {"compound": "COc1ccc(OCCSc2nc3nc(C)cc(C)n3n2)cc1", "hERG current change (%, negative = inhibition) at 10uM": -13.1}, {"compound": "COC(=O)C1=CN(c2ccc(Cl)cc2)C=C(C(=O)OC)C1c1ccc([N+](=O)[O-])cc1", "hERG current change (%, negative = inhibition) at 10uM": 16.2}, {"compound": "COC(=O)c1cc(S(=O)(=O)N(C)c2ccc(C)c(C)c2)c[nH]1", "hERG current change (%, negative = inhibition) at 10uM": -20.2}, {"compound": "O=S(=O)(NCCc1ccccc1)c1ccc(-n2cnnn2)cc1", "hERG current change (%, negative = inhibition) at 10uM": -56.7}, {"compound": "CC(=O)c1cn(CC(=O)Nc2ccccc2F)c2ccccc12", "hERG current change (%, negative = inhibition) at 10uM": 2.54}, {"compound": "CC(=O)NC1(c2cccc(F)c2)CCN(CC(=O)NC(C)C)CC1", "hERG current change (%, negative = inhibition) at 10uM": 9.55}, {"compound": "CCN1CCN(Cc2ccc(NC(=O)c3cc(NC(=O)c4cc(C)on4)cc(OC)c3)cc2C(F)(F)F)CC1.O=C(O)C(F)(F)F", "hERG current change (%, negative = inhibition) at 10uM": -28.7}, {"compound": "O=C(CNS(=O)(=O)c1ccccc1)NCC(=O)OCc1ccc(Cl)cc1", "hERG current change (%, negative = inhibition) at 10uM": 13.7}, {"compound": "COc1ccc(C(=O)Nc2cc(C)c3c(=O)oc4ccccc4c3n2)cc1", "hERG current change (%, negative = inhibition) at 10uM": 7.49}, {"compound": "Cn1c(SCC(=O)Nc2ccc(Cl)cc2F)nnc1-c1ccco1", "hERG current change (%, negative = inhibition) at 10uM": -59.4}, {"compound": "NC(=O)C1CCN(C(=O)c2ccc(F)c(S(=O)(=O)N3CCOCC3)c2)CC1", "hERG current change (%, negative = inhibition) at 10uM": -0.931}, {"compound": "O=C(COC(=O)c1cnccn1)c1ccc(Br)cc1", "hERG current change (%, negative = inhibition) at 10uM": 0.614}, {"compound": "CCn1c(-c2ccc(Cl)cc2)n[nH]c1=S", "hERG current change (%, negative = inhibition) at 10uM": 13.2}, {"compound": "COc1ccc(C(=O)N/C(=C\\c2cccs2)C(=O)N2CCN(C)CC2)cc1OC", "hERG current change (%, negative = inhibition) at 10uM": -56.4}, {"compound": "O=C(c1ccc(-c2ccc([N+](=O)[O-])cc2)o1)N1CCN(S(=O)(=O)c2cccs2)CC1", "hERG current change (%, negative = inhibition) at 10uM": -27.3}, {"compound": "O=C(/C=C/c1ccccc1)NC(=S)NNC(=O)Cc1cccs1", "hERG current change (%, negative = inhibition) at 10uM": 22.5}, {"compound": "O=C(NC(CC(=O)N1CCCC(C(F)(F)F)C1)c1ccccc1)c1ccccc1Cl", "note": "(centres unmarked)", "hERG current change (%, negative = inhibition) at 10uM": -8.81}, {"compound": "Clc1ccc(CNc2nc(N3CCOCC3)nc(N3CCOCC3)n2)cc1", "hERG current change (%, negative = inhibition) at 10uM": -20}, {"compound": "Cc1cc(C)c2nc(N(CCCN(C)C)C(=O)c3ccc(S(=O)(=O)N4CC(C)OC(C)C4)cc3)sc2c1.Cl", "note": "(centres unmarked)", "hERG current change (%, negative = inhibition) at 10uM": -33.7}, {"compound": "COc1ccc(C)cc1NS(=O)(=O)c1ccc2c(c1)oc(=O)n2C", "hERG current change (%, negative = inhibition) at 10uM": 16.2}, {"compound": "CCC(C(=O)N1CCN(c2ncccn2)CC1)c1ccccc1", "note": "(centres unmarked)", "hERG current change (%, negative = inhibition) at 10uM": -0.742}, {"compound": "Cc1nc(N2CCN(C(=O)c3ccc(Cl)cc3)CC2)c(C#N)c2c1COC(C)(C)C2", "hERG current change (%, negative = inhibition) at 10uM": -60.8}, {"compound": "COc1ccc(N2CCN(C(=O)COC(=O)c3ccc(-n4nc(C)cc4C)cc3)CC2)cc1", "hERG current change (%, negative = inhibition) at 10uM": -1.95}, {"compound": "COc1ccc2nc(SC)c(C#N)cc2c1", "hERG current change (%, negative = inhibition) at 10uM": 15.1}, {"compound": "CC1CCN(C(=O)COc2cccc3c2CCN(Cc2ccccc2)C3=O)CC1", "hERG current change (%, negative = inhibition) at 10uM": -36}, {"compound": "CCCCCCCNC(=O)C1(CC2CC(c3ccc(Cl)cc3)=NO2)CCN(C(=O)c2cc(OCC)c(OCC)c(OCC)c2)CC1", "note": "(centres unmarked)", "hERG current change (%, negative = inhibition) at 10uM": 17.6}, {"compound": "CC(C)(C)c1nc2ccc([N+](=O)[O-])cc2[nH]1", "hERG current change (%, negative = inhibition) at 10uM": -77.7}, {"compound": "Cc1cc(NCCO)c2ccccc2n1.Cl", "hERG current change (%, negative = inhibition) at 10uM": 6.81}, {"compound": "CCC1=Nc2cc(C(=O)NCCN3CCCC3)ccc2Sc2ccccc21", "hERG current change (%, negative = inhibition) at 10uM": -52.1}, {"compound": "CCOc1cc(C(=O)N2CCC(CC3CC(c4ccc(Cl)cc4)=NO3)(C(=O)NCC3CCCCC3)CC2)cc(OCC)c1OCC", "note": "(centres unmarked)", "hERG current change (%, negative = inhibition) at 10uM": 1.25}, {"compound": "COc1cc(OC)c(NC(=O)CCNC(=O)Cn2ccc3ccccc3c2=O)cc1Cl", "hERG current change (%, negative = inhibition) at 10uM": 7.45}, {"compound": "CNC(=O)c1nnc(Cc2ccc(F)cc2)o1", "hERG current change (%, negative = inhibition) at 10uM": 9.51}, {"compound": "OC(CNCc1ccc(F)cc1)(c1ccccc1)c1ccc(F)cc1", "note": "(centres unmarked)", "hERG current change (%, negative = inhibition) at 10uM": -33.8}, {"compound": "CSc1ccc(CN(C)CCc2ccccn2)cc1.O=C(O)C(=O)O", "hERG current change (%, negative = inhibition) at 10uM": -64.4}, {"compound": "COc1ccc(-n2ncc3c2CC(C)(C)CC3NC(=O)c2cnc(C)cn2)cc1", "note": "(centres unmarked)", "hERG current change (%, negative = inhibition) at 10uM": -4.41}, {"compound": "Cc1ccc(N(CC(=O)NC2CCCCC2)S(=O)(=O)c2cccs2)cc1", "hERG current change (%, negative = inhibition) at 10uM": 5.9}, {"compound": "O=C(CSc1ccc2nnc(-c3ccc(F)cc3)n2n1)NCc1ccco1", "hERG current change (%, negative = inhibition) at 10uM": -21.7}, {"compound": "O=S(=O)(c1ccc(Cl)cc1)N1CCC(O)(CN2CCN(Cc3ccccc3)CC2)CC1", "hERG current change (%, negative = inhibition) at 10uM": -75.8}, {"compound": "CCc1ccccc1NC(=O)CN1CCN(C(=O)CNC(=O)c2ccc(N3CCCC3=O)cc2)CC1", "hERG current change (%, negative = inhibition) at 10uM": -3.9}, {"compound": "Cc1onc(-c2ccccc2)c1C(=O)N(C)CCc1ccccn1", "hERG current change (%, negative = inhibition) at 10uM": 7.12}, {"compound": "CCCCCSc1cc(OC)c(CCNC)cc1OC.O=C(O)/C=C\\C(=O)O", "hERG current change (%, negative = inhibition) at 10uM": -48.2}, {"compound": "COc1ccc(Nc2cc(C(=O)NCCCN3CCN(C)CC3)c3ccccc3n2)cc1OC", "hERG current change (%, negative = inhibition) at 10uM": 1.49}, {"compound": "CSCCC(NC(=O)COc1ccccc1)C(=O)OCC(=O)c1cc2ccccc2o1", "note": "(centres unmarked)", "hERG current change (%, negative = inhibition) at 10uM": 8.62}, {"compound": "CC(=O)N1CCN(Cc2nc3cc(NC(=O)COc4cccc(C)c4)ccc3n2C)CC1.Cl", "hERG current change (%, negative = inhibition) at 10uM": -15.3}, {"compound": "CC(C)c1ccc(CNC(=O)C(=O)NCC2CCCO2)cc1", "note": "(centres unmarked)", "hERG current change (%, negative = inhibition) at 10uM": 7.73}, {"compound": "CCN(CC)CCCN(Cc1cc2cc3c(cc2[nH]c1=O)OCO3)C(=O)Nc1ccccc1OC", "hERG current change (%, negative = inhibition) at 10uM": -10.6}, {"compound": "CCOC(=O)c1c(C)[nH]c(C)c1S(=O)(=O)NCC1CCN(Cc2cccc(F)c2)CC1", "hERG current change (%, negative = inhibition) at 10uM": -1.69}, {"compound": "CN1CCc2c(n(CC(O)CNCc3ccccc3)c3ccccc23)C1=O.Cl", "note": "(centres unmarked)", "hERG current change (%, negative = inhibition) at 10uM": -52.8}, {"compound": "COc1ccc2nc(C)cc(N/N=C/c3ccc(F)cc3)c2c1", "hERG current change (%, negative = inhibition) at 10uM": 0.337}, {"compound": "Cc1cc(-c2ccc(C)c(S(=O)(=O)N3CCN(c4ccc([N+](=O)[O-])cc4)CC3)c2)on1", "hERG current change (%, negative = inhibition) at 10uM": -67.8}, {"compound": "Cc1ccc(CSc2nc3c(c(=O)[nH]2)C(c2ccncc2)C2=C(CCCC2=O)N3)cc1", "note": "(centres unmarked)", "hERG current change (%, negative = inhibition) at 10uM": 9.42}, {"compound": "Cc1ccsc1C(=O)C1CCCN(Cc2cnc(N3CCCC3)s2)C1", "note": "(centres unmarked)", "hERG current change (%, negative = inhibition) at 10uM": -15.3}, {"compound": "COc1ccc(CN(CC(=O)NCCc2ccccc2)C(=O)CCC(=O)Nc2ccccn2)cc1", "hERG current change (%, negative = inhibition) at 10uM": -27.1}, {"compound": "O=C(NCc1ccccc1)C1CCN(S(=O)(=O)c2ccc(Cl)cc2)CC1", "hERG current change (%, negative = inhibition) at 10uM": 3.16}, {"compound": "CCOC(=O)C1CCN(C(=O)COC(=O)C2CCN(S(=O)(=O)c3ccc(C)c(C)c3)CC2)CC1", "hERG current change (%, negative = inhibition) at 10uM": -3.24}, {"compound": "Cl.O=C(CNCc1cccs1)Nc1ccc(S(=O)(=O)N2CCCCC2)cc1", "hERG current change (%, negative = inhibition) at 10uM": -70.9}]}]}
